Screens as filed in PubChem BioAssay.
D2 antagonist: antagonizes the human D2 dopamine receptor; P14416; HEK293 TREx D2 cells, calcium flux, dopamine EC80; inhibition, % at 10 µM; 2% of 340,000 active; AID 485344; in the data active = inhibition above about 30%; inactive = below that, where a call was filed; also: 0% is about no effect
Target sequence (P14416 whole entry, looked up): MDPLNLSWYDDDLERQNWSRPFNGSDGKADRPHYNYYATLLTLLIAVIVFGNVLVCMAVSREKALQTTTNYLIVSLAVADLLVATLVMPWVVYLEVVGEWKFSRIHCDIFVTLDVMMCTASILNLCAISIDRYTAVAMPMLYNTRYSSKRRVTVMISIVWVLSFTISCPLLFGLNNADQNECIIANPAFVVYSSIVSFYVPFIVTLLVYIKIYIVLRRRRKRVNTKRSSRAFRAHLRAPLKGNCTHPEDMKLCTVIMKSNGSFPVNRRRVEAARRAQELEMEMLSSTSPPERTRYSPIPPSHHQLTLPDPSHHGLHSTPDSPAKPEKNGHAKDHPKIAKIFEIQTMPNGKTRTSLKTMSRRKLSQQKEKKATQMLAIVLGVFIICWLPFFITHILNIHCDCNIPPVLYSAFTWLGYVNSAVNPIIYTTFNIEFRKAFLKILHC
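In this primary screen, negative modulation is detected by tracking calcium flux after an EC80 dopamine challenge in inducible HEK293 T-REx D2 cells preexposed to test compound for 180 s.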
D2 PAM-1: potentiates the human D2 dopamine receptor allosterically | P14416 | DiscoveRx D2 beta-arrestin cells, luminescence, 90 min; 100% = 57 uM dopamine signal | potentiation, % (test concentration not listed) | 0.23% of 360,000 active | AID 624464; in the data active = potentiation above about 50%
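PathHunter D2 cells, attached overnight at 37 deg C, received compound in DMSO plus dopamine at EC20 (50 nM final) for 90 min at 37 deg C. Beta-arrestin recruitment was read as luminescence after 1 h with detection reagent at ambient temperature.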
D2 PAM-2: D2 dopamine receptor (human) potentiation; HEK293 T-REx D2, calcium flux, EC20 dopamine potentiation; 0.34% of 340,000 active; potentiation, % at 10 µM; AID 485347;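 active = potentiation over 3 SD above the plate norm, cut at about 30% in these data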; also: 0% is about no effect
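Tetracycline-induced Hek293 Trex D2 cells, force-coupled to calcium, loaded with no-wash calcium dye. Compound added with 180 s kinetic read for agonism, then EC20 dopamine and a further 180 s read for potentiation.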
D2 ag-1: human D2 receptor agonism in beta-arrestin assay; 0.084% of 360,000 active; DiscoveRx PathHunter D2 beta-arrestin, luminescence, 90 min; 100% = 57 uM dopamine signal; P14416; activation, % (test concentration not listed); AID 624465; in the data active = activation above about 40%
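Agonist mode: compounds alone added to overnight-plated D2 PathHunter cells for 90 min at 37 C, with 57 uM final dopamine (EC100) defining full response. Beta-arrestin recruitment detected by chemiluminescent reagent, read after 1 h at ambient temperature.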
D2 ag-2: D2 dopamine receptor (human) agonism. P14416. HEK293 T-REx D2 cells, calcium flux agonist mode. activation, % at 2 µM. 0.53% of 340,000 active;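 active = activation over 3 SD above normal in the single-dose calcium agonist read, cut at about 30% in these data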; also: 0% is about no effect
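Tetracycline-induced HEK293 T-REx cells with force-coupled D2 receptor, plated overnight at 30 C, loaded with no-wash calcium dye. After a 10 s baseline, compound was pin-added and calcium flux read kinetically for 180 s; calcium rises flagged agonists.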
The depositor's hits bear a star; ! = repeats disagree. Most compounds without a hit are left out; they make up all but 2.4% or so of the library.

For COc1cccc(CNC(=O)C(=O)NCC(c2ccc3c(c2)OCO3)N2CCOCC2)c1 (configuration not stated) the results were D2 PAM-2 0.0 and D2 ag-2 0.9.
Screening CC(=O)N1CCc2cc(S(=O)(=O)NC(Cc3ccccc3)C(=O)NCc3ccccc3)ccc21 (configuration not stated) returned D2 PAM-2 -6.5 and D2 ag-2 -0.1.
`COc1ccccc1NC(=S)NNC(=O)c1nn(C)c(C)c1Cl` gave D2 antagonist 82.2*, D2 PAM-1 -16.0, D2 PAM-2 -20.0, D2 ag-1 -3.5 and D2 ag-2 0.3.
O=C(NCc1ccccc1Cl)c1ccc(NC(=O)N2CCSc3ccccc32)cc1 was read as D2 PAM-2 16.7 and D2 ag-2 0.1.
Screening CSc1ccc(/C=C(\C(=O)O)c2ccc(S(=O)(=O)N3CCCC3)s2)cc1 returned D2 antagonist 35.5*, D2 PAM-1 0.0, D2 PAM-2 3.6, D2 ag-1 8.5 and D2 ag-2 0.3.
For Nc1c(C(O)(C(F)(F)F)C(F)(F)F)cc(C(O)(C(F)(F)F)C(F)(F)F)c2ccccc12 the results were D2 antagonist 14.7, D2 PAM-1 91.4*, D2 PAM-2 -3.9, D2 ag-1 inconclusive and D2 ag-2 1.2.
`O=C(Nc1nnc(-c2ccccc2Cl)o1)c1nc2ccccc2s1` gave D2 antagonist 7.7, D2 PAM-1 -7.3, D2 PAM-2 -16.5, D2 ag-1 -2.6 and D2 ag-2 39.1*.
`Cc1nc(CC(=O)Nc2cccc(C)c2C)cs1` gave D2 PAM-2 -0.7 and D2 ag-2 1.0.
CCOC(=O)c1c(CSc2ccccc2)n(C)c2cc(Br)c(O)c(CN(C)C)c12 was read as D2 antagonist -5.8, D2 PAM-1 -4.4, D2 PAM-2 -3.0, D2 ag-1 0.7 and D2 ag-2 -0.7.
`CCOC(=O)c1c(C)[nH]c(C(=O)C(C)Sc2ccc(Cl)cc2)c1C` (configuration not stated) gave D2 antagonist 16.1, D2 PAM-1 2.4, D2 PAM-2 32.0*, D2 ag-1 0.9 and D2 ag-2 -0.6.
For COc1ccc(OC)c(C(=O)c2c(N)c(-c3nc(-c4ccc(C)c(C)c4)cs3)c3ccccn23)c1 the results were D2 PAM-2 11.1 and D2 ag-2 -1.0.
`COCCn1c(SCC(=O)c2ccc(F)cc2)nnc1C(C)C` gave D2 antagonist 13.5, D2 PAM-1 -17.5, D2 PAM-2 11.1, D2 ag-1 -3.2 and D2 ag-2 -1.2.
For CCCCc1nnc(SCC(=O)Nc2nccs2)n1C the results were D2 antagonist -5.7, D2 PAM-1 8.0, D2 PAM-2 15.3, D2 ag-1 -0.4 and D2 ag-2 0.5.
O=C(CN1C(=O)c2cccnc2Sc2ccccc21)Nc1cc(F)ccc1F was read as D2 PAM-2 -14.9 and D2 ag-2 1.0.
COc1cc(/C=C2/C(=O)CNC2=O)ccc1O was read as D2 antagonist 3.2, D2 PAM-1 -1.2, D2 PAM-2 -18.0, D2 ag-1 -1.0 and D2 ag-2 37.0*.
Screening Cc1ccc(S(=O)(=O)Nc2ccc3c(c2)C(=O)c2ccccc2-3)cc1 returned D2 PAM-1 -6.4 and D2 ag-1 -7.1.
`c1ccc(CNc2nc3ccccc3n3cnnc23)nc1` gave D2 antagonist 19.7, D2 PAM-1 -2.0, D2 PAM-2 -0.2, D2 ag-1 -0.9 and D2 ag-2 1.2.
COc1ccccc1CO/N=C/NC(=O)c1c(OC)ccnc1Oc1ccc(F)cc1 was read as D2 antagonist 37.0*, D2 PAM-1 -3.4, D2 PAM-2 12.6, D2 ag-1 -1.9 and D2 ag-2 1.0.
For COCC(=O)OC1CCn2c1nc1c2C(=O)C(C)=C(NC(C)=O)C1=O (configuration not stated) the results were D2 PAM-1 87.1* and D2 ag-1 inconclusive.
Screening C=CCN1C(=O)C(CC(=O)O)SC1=Nc1ccc(N=Nc2ccccc2)cc1 (configuration not stated) returned D2 antagonist -7.5, D2 PAM-1 -12.3, D2 PAM-2 39.5*, D2 ag-1 -3.3 and D2 ag-2 0.3.
Screening CCCCn1c(=O)nc2n(-c3ccc(Br)cc3)c3ccccc3cc-2c1=O returned D2 PAM-2 18.0 and D2 ag-2 0.1.
Screening COc1cccc(CC2(CO)CCCN(Cc3ccc4c(c3)OCCO4)C2)c1 (configuration not stated) returned D2 antagonist 56.2*, D2 PAM-1 -5.7, D2 PAM-2 -27.9, D2 ag-1 -4.6 and D2 ag-2 0.4.
For COc1ccc2ccccc2c1/C=N/NC(=O)c1cccc(Br)c1 the results were D2 antagonist 10.3, D2 PAM-1 -41.9, D2 PAM-2 -14.0, D2 ag-1 -4.3 and D2 ag-2 -0.4.
COc1c2ccc(C(=O)NCc3cc(C(F)(F)F)cc(C(F)(F)F)c3)cc2nn1C was read as D2 antagonist 40.8*, D2 PAM-1 -9.1, D2 PAM-2 -8.8, D2 ag-1 0.2 and D2 ag-2 0.1.
`COc1cc2[nH]c(C(=O)NCc3ccccc3)cc2c(OC)c1OC` gave D2 antagonist 83.8*, D2 PAM-1 -20.6, D2 PAM-2 -14.6, D2 ag-1 1.0 and D2 ag-2 -0.5.
Cc1nc2cc(NC(=O)c3cccc(S(C)(=O)=O)c3)ccc2o1 was read as D2 antagonist 33.4*, D2 PAM-1 -5.9, D2 PAM-2 -16.9, D2 ag-1 -0.6 and D2 ag-2 0.4.
`COc1ccccc1N1CCN(C2CCN(C3CCC(c4ccccc4)CC3)CC2)CC1` (configuration not stated) gave D2 antagonist 45.1*, D2 PAM-2 -26.4 and D2 ag-2 -1.0.
For COCCn1c(SCC#N)nnc1-c1ccc(OC)cc1 the results were D2 antagonist 54.6*, D2 PAM-1 -4.6, D2 PAM-2 -19.9, D2 ag-1 2.1 and D2 ag-2 -1.4.
`Cc1ccc(-c2c(C(=O)N3CCN(c4cccc(C)c4)C(C)C3)oc(=O)c3ccccc23)cc1` (configuration not stated) gave D2 PAM-2 -0.7 and D2 ag-2 0.3.
CC(C)CNc1ncnc2c1sc1nc(N3CCOCC3)c3c(c12)CC(C)(C)OC3 was read as D2 antagonist 32.9*, D2 PAM-1 1.9, D2 PAM-2 4.5, D2 ag-1 -3.3 and D2 ag-2 -0.1.
`Cc1ccc(C(=O)N2CCCC(CCC(=O)N3CCN(c4ccccn4)CC3)C2)cc1C` (configuration not stated) gave D2 antagonist 1.3, D2 PAM-1 -5.2, D2 PAM-2 5.2, D2 ag-1 -2.6 and D2 ag-2 1.6.
